HP1b chromo inh: inhibitors of HP1-beta chromodomain binding to methylated histone tails; AlphaScreen HP1-beta / biotin-H3K9me3 peptide binding; Potency, µM (doses to about 114 µM), without a hit: at the top dose activity change, negative = inhibition, usual class: inhibitors; 390,000 compounds, 0.56% hits; further: potency means the concentration at half of the fitted maximal effect; nearly all actives have a fitted effect of over 70% in size
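Compound inhibition of the preformed complex between 50 nM HP1-beta and 50 nM biotinylated H3K9me3 peptide was read by AlphaScreen. Buffer was PBS pH 7.4 with 0.01% Tween-20. Incubations ran 30 min at room temperature, with 10 ug/mL donor/acceptor beads.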
PI5P4K alpha inh: PI5P4K alpha (human) kinase inhibition | P48426 | PI5P4Kalpha enzyme, ADP-Glo luminescence, 60 min; active compounds read low | max response, % | 330,000 compounds, 1.2% hits | AID 652105; active means max response of -50% or lower; inconclusive means between -30% and -50%; inactive means -30% or higher; further: value at the top dose of about 77 µM; on the % scale 0 is the no-effect control and ±100 the full control effect
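Compounds were pin-transferred onto PI5P4Kalpha and substrate in HEPES pH 7.4 buffer with EGTA, CHAPS and 5% DMSO. ATP (5 microM final) started the reaction, which ran 60 minutes at room temperature before ADP-Glo detection.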
JMJD2A Tudor inh: inhibitors of human JMJD2A Tudor domain; O75164; AlphaScreen JMJD2A-Tudor / H3K4me3 peptide binding; Potency, µM (titrated, usually from 114 µM), for the others: at the top dose activity change, negative = inhibition, hits mostly inhibitors; 390,000 compounds, 4.4% hits; further: potency means the concentration at half of the fitted maximal effect; on the % scale 0 is the no-effect control and ±100 the full control effect; nearly all actives have a fitted effect of over 50% in size
Target sequence (O75164 whole entry, looked up, the tested form may be a part): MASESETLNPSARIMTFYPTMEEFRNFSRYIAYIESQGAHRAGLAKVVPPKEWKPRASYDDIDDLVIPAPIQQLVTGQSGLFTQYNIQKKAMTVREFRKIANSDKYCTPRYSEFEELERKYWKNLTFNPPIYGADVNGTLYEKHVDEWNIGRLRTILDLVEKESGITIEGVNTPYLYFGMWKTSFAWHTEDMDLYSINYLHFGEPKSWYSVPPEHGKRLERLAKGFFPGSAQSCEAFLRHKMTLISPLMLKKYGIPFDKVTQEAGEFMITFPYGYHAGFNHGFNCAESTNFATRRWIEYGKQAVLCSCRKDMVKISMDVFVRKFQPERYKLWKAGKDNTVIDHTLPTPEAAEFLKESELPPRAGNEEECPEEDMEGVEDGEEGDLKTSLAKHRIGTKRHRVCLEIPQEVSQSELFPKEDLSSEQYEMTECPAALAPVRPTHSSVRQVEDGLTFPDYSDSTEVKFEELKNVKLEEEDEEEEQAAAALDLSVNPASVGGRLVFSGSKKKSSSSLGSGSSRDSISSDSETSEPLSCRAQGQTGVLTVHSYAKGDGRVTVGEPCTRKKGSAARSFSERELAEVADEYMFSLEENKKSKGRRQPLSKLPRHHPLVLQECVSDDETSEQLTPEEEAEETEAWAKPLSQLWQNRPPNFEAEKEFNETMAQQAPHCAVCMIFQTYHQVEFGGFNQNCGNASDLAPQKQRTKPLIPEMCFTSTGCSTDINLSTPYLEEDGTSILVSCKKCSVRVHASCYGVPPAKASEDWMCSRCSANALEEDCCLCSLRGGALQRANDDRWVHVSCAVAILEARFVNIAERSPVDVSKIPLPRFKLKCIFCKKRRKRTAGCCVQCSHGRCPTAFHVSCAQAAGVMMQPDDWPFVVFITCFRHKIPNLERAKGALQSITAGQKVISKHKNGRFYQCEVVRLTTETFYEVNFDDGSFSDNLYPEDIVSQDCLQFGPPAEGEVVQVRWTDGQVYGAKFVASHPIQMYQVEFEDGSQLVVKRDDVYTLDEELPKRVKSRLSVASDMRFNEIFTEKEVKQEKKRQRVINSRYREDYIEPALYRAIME
PLK1 PBD inh: inhibitors of human PLK1 polo-box domain binding. P53350. Plk1 PBD binding of FITC phosphopeptide, fluorescence polarization. Potency, µM, without a hit: max response, negative = inhibition, actives largely listed as inhibitors. 360,000 compounds, 2.8% hits; further: potency means the concentration at half of the fitted maximal effect; series mostly up to about 57 µM; on the % scale 0 is the no-effect control and ±100 the full control effect; nearly all actives have a fitted effect of over 65% in size
BAZ2B block: BAZ2B (human) inhibition. Q9UIF8. AlphaScreen BAZ2B-H3K14Ac peptide displacement. Potency, µM (series often up to 114 µM), for the others: at the highest dose activity change, negative = inhibition, hits mostly inhibitors. 360,000 compounds, 4.4% hits. AID 504333; further: potency means the concentration at half of the fitted maximal effect; on the % scale 0 is the no-effect control and ±100 the full control effect; nearly all actives have a fitted effect of over 60% in size
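BAZ2B 50 nM plus b-H3(5-23)K14Ac 50 nM, PBS pH 7.4/0.01% Tween-20, 30 min RT; compound added (max 110 uM), 30 min RT; streptavidin donor/Ni-chelate acceptor beads 10 ug/mL final, 20 min dark; AlphaScreen read.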
KAT2A inh: blocks human GCN5L2 histone acetyltransferase | 390,000 compounds, 0.21% hits | Potency, µM (doses to about 58.9 µM), for the others: at the highest dose activity change, negative = inhibition, actives largely listed as inhibitors | GCN5L2 HAT assay, ThioGlo1 CoA-SH fluorescence | Q92830; further: potency means the concentration at half of the fitted maximal effect; on the % scale 0 is the no-effect control and ±100 the full control effect
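Titration-based screen in which CoA formation is detected via maleimide probe ThioGlo1 (50uM) turning fluorescent on thiol reaction; substrates H3(1-25) 75uM and acetyl-CoA 70uM, GCN5L2 20nM, 20 min incubation at room temperature.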
Numbers without * were called inactive; ? = inconclusive; · = not tested or not shown; ! = not active in a repeat; [ ] = another dose, or the depositor's remark. An excerpt weighted towards active compounds, which were near 7% of everything screened. Unless noted, the call rests on the fitted dose curve; in most records, active means well fitted curve in the direction sought with a large enough effect; inconclusive means small, poorly fitted or top-dose-only effect, or another doubt; inactive means no such curve, though single readings can be large; an effect the other way counts as inactive or inconclusive.

SMILES	HP1b chromo inh	PI5P4K alpha inh	JMJD2A Tudor inh	PLK1 PBD inh	BAZ2B block	KAT2A inh
Cn1c(=O)c(=O)n(C)c2cc(S(=O)(=O)CCC(=O)Nc3ccc(F)cc3)ccc21	37%	-4	-12%	4%	-5%	1.3µM*!
Cc1ccccc1/C=N/Nc1ccnc2cc(Cl)ccc12	5%	-75*	?	-1%	-6%	-1%
CC(=O)c1ccc(NC(=O)/C=C/c2ccc(C)o2)cc1	?	·	50µM*	·	?	-12%
CCCCN(C)C(=O)C1CCC(CNS(=O)(=O)c2ccc3c(c2)CC(C)N3C(=O)C2CC2)CC1 (centres undefined)	-5%[57 µM]	6	1%	-3%	-17%	-3%
CN(C)C(=O)c1ccc(NC(=O)c2cc(-n3cnnc3)ccc2Cl)cc1	?	4	?	17µM*	3%	2%
CCOc1ccc(CCNC(=O)Cn2nc(C)n3c(cc4occc43)c2=O)cc1OCC	4%	·	-16%	·	1%	1%
CCOc1ccc2oc(=O)cc(CN3CCN(C(=O)c4ccc(Cl)cc4)CC3)c2c1	26%	·	-20%	·	-13%	-5%
Cc1ccc(OCc2nc3ccccc3n2C(C)C(=O)Nc2c(C)cccc2C)cc1 (centres undefined)	·	?	·	-16%	·	·
CC1CCN(CCCCOc2ccccc2[N+](=O)[O-])CC1	?	·	4.5µM*	-1%	?	-2%
Cc1cccc(NC(=S)NCCO)c1C	31%	-3	-3%	-1%	2%	2%
C=CCn1c(CNc2ccc(C)cc2)nnc1SCC(=O)N/N=C/c1ccc(O)cc1O	12%	-8	-24%	1%	?	-8%
Cc1nnsc1-c1nnc(SCC(=O)c2ccc(F)cc2)n1C1CC1	28%	4	-6%	-16%	-8%	-4%
Cc1ccccc1N1CCN(CCN2C(=O)CC(=C3c4ccccc4-c4ccccc43)C2=O)CC1	?	-9	?	-4%	·	·
CCc1n[nH]c(=S)n1/N=C/c1c(O)ccc2ccccc12	37%	5	14µM*	-13%	-24%	-15%
CN1/C(=C/c2cc[n+](C)c3ccccc23)C=Cc2ccccc21	?	-17	28µM*	-17%	28µM*	-24%
COc1cccc(N=Nc2ccc(O)c3ncccc23)c1	?	-21	18µM*	-18%	7.9µM*	-3%
COc1ccc(-c2nc(-c3cccs3)c(-c3cccs3)[nH]2)cc1O	-39%	-14	?	-5%	45µM*	-7%
Cc1cccc(C)c1Nc1nnc(SC/C(O)=C(\C#N)c2nc3ccccc3[nH]2)s1	2%	-68*	-26%	-19%	-2%	-13%
CCOc1ccccc1C(=S)NC1CCCCC1	25%	9	-1%	?	8%	-3%
O=C1CCCC2=C1C1(CCSCC1)N=C(Nc1nc3ccccc3o1)N2	·	·	-13%	·	·	·
Cc1ccccc1C(=O)NC(=S)Nc1ccc(S(=O)(=O)N(C)c2ccccc2)cc1	-21%	-14	-16%[11.4 µM]	27µM*	-2%	-3%
COc1ccccc1CN1CCc2c([nH]c3ccccc23)C1	?	0	20µM*	-10%	50µM*	1%
O=C(CSc1nc2nc(-c3cccs3)cc(C(F)(F)F)c2c(=O)[nH]1)Nc1ccc(F)c(F)c1	-1%	-1	?	7.5µM*	?	0%
CCc1cc(=O)oc2cc(C)cc(OCC(=O)NC(Cc3ccc(Cl)cc3)C(=O)O)c12 (centres undefined)	13%	-2	-20%	-13%	9%[57.1 µM]	?
CCOc1cc(N2CCOCC2)c(OCC)cc1NC(=O)CN1CCN(Cc2ccc3c(c2)OCO3)CC1	-5%	2	-35%	1%	-24%	-6%
SMILES	HP1b chromo inh	PI5P4K alpha inh	JMJD2A Tudor inh	PLK1 PBD inh	BAZ2B block	KAT2A inh
O=C(O)c1ccccc1C(=O)Nc1ccccc1	39%	·	-1%	0%	4%	-19%
COCCCn1c(SCC(=O)NC2CCCC2)nnc1-c1ccncc1	18%	-6	0%	1%	-1%	-4%
C/C(=N\N1C(=O)c2ccccc2NC1c1ccco1)c1ccccc1O (centres undefined)	?	0	?	-7%	71µM*	-7%
C=CCn1c(Cc2nc3ccccc3[nH]2)n[nH]c1=S	6%	·	8.9µM*	-15%	?	-3%
COc1cc(-c2cc(NC=O)c3ncc(-c4ccc(C(C)=O)cc4)n3c2)ccc1O	·	-61*	·	-9%	·	·
COC(=O)Cc1c(C)c2cc3c(c(C)c2oc1=O)OCN(CCc1ccccc1F)C3	43%	·	-26%	·	-7%	?
COc1ccc(NC(=O)CSc2c(C)nn(-c3nnc(C)c(=O)[nH]3)c2C)cc1	41%	1	40µM*	-1%	32µM*	1%
CCOC(=O)/C(=C\c1ccccc1)C(=O)c1cc(C(C)=O)c(Nc2ccccc2)s1	14%	·	-12%	1%	-7%	-4%
O=S(=O)(NCCC1=CCCCC1)c1c(Cl)cccc1Cl	103%	9	54%	-11%	73%	-41%
N#Cc1ccccc1S(=O)(=O)N1CCN(CC(=O)NCC2(N3CCOCC3)CCCCC2)CC1	48%	3	-14%	-4%	5%	1%
CC1CN(C(=O)COC(=O)c2ccc(Cl)nc2)CC(C)O1 (centres undefined)	18%	1	-7%	-2%	·	-1%
NS(=O)(=O)c1ccc(CCNc2nn3c(-c4cccc(OC(F)(F)F)c4)cnc3s2)cc1	·	15	·	3%	·	·
O=C(/C=C/c1ccc(O)c(O)c1)NC(=O)c1ccccc1O	?	?	63µM*	-6%	50µM*	-1%
CCOC(=O)c1c(NC(=O)CSc2nnnn2-c2ccccc2)sc2c1CC(C)(C)NC2(C)C	-5%	1	?	-11%	71µM*	-3%
CC(=O)c1cc(-c2ccc(F)cc2)n(CC(=O)NC(C)c2ccccc2)c1C (centres undefined)	37%	·	4%	·	8%	-1%
Nc1n[nH]c(N)c1N=Nc1cccc(F)c1	-17%	-4	?	-3%	40µM*	-2%
CCOc1ccc(CCNC(=O)COC(=O)c2ccc(C)c([N+](=O)[O-])c2)cc1OCC	14%	10	-12%	-2%	-17%	?
CCOc1ccc(Nc2c3ccccc3nc3ccccc23)cc1	?	4	-28%[11.4 µM]	-14%	35µM*	-6%
Cn1cccc1/C=C1\SC(=Nc2cccc(O)c2)NC1=O	?	-55*	?	-4%	25µM*	-4%
